Inconclusive results are not listed. Calls of active or inactive are those of the source. Unless noted, calls come from the whole dose curve.

Experiment [1] is described as follows: qHTS assay to identify small molecule agonists of the vitamin D receptor (VDR) signaling pathway - cell viability counter screen (AID 743224; active = well fitted curve in the direction sought with a large enough effect in the repeat runs; an effect the other way counts as inactive or inconclusive; note: nearly all actives have a fitted effect of over 50% in size; note: potency is the fitted concentration of half-maximal effect). The conditions noted are these: VDR-bla HEK293T viability, CellTiter-Glo luminescence, 16 h; series mostly up to 62.6 µM. An outline of the steps: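 VDR-bla cell line, quantitative HTS format; 16 h compound incubation (37C, 5% CO2); ATP-based CellTiter-Glo luminescence measured in the reporter assay wells.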
In general terms: qHTS replaces the single test concentration by a dilution series.

Experiment [2] can be described thus: qHTS assay to identify small molecule agonists of the NFkB signaling pathway (AID 1159509; active = well fitted curve in the direction sought with a large enough effect in the signal ratio in the repeat runs, not every such curve was filed as active; the % refers to the signal ratio). The following applies: NFkB-bla ME-180 cells, beta-lactamase FRET ratio, 5 h; series mostly up to 61 µM. The procedure, abridged:
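After overnight attachment, reporter cells received test compounds, DMSO or positive controls and were incubated 5 hr at 37 C. FRET substrate was then added for 1.5 hr at room temperature before dual-emission fluorescence reading.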

Experiment [3] is described as follows: qHTS assay to identify small molecule agonists of the NFkB signaling pathway - cell viability counter screen (AID 1159515). Note: nearly all actives have a fitted effect of over 55% in size. The following applies: NFkB-bla ME-180 viability, CellTiter-Glo luminescence, 5 h; series mostly up to 61 µM. An outline of the steps:
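Viability in NFkB-bla ME-180 cells was measured by CellTiter-Glo luminescence, 30 min room temperature, in wells already treated 5 hr with compounds and read for reporter FRET.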

A short description of experiment [4]: qHTS assay to identify small molecule agonists of the endoplasmic reticulum stress response signaling pathway (AID 1159516; active = well fitted activation curve with a large enough effect in the signal ratio in the repeat runs, not every such curve was filed as active; the % refers to the signal ratio). The conditions noted are these: ESRE-bla HeLa, ER stress beta-lactamase reporter, 5 h; series mostly up to 61 µM. An outline of the steps: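 ER stress element reporter (bla) in HeLa. 1,500 cells/well, overnight attachment; 5 hr compound; 2 hr RT substrate; dual-emission fluorescence.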

Experiment [5] is described as follows: qHTS assay to identify small molecule agonists of the endoplasmic reticulum stress response signaling pathway - cell viability counter screen (AID 1159517). Note: nearly all actives have a fitted effect of over 50% in size. The conditions noted are these: ESRE-bla HeLa viability, CellTiter-Glo luminescence, 5 h; series mostly up to 61 µM. The procedure, abridged:
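Cells, HeLa ESRE-bla; density, 1,500/well; dosing, 5 hr at 37 C, 5% CO2; readout, CellTiter-Glo luminescence after 30 min RT.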

Experiment [6] can be described thus: qHTS assay to identify small molecule agonists of the AP-1 signaling pathway - cell viability counter screen (AID 1159525). Note: nearly all actives have a fitted effect of over 55% in size. The following applies: ME-180 AP-1-bla cells viability, ATP luminescence, 5 h; series mostly up to 76.8 µM. An outline of the steps:
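Luminescent ATP readout (Cell Titer Glo, 30 min RT), normalised to DMSO and tetra n-octyl ammonium bromide controls. Cells were ME-180 AP-1-bla in 0.5% dialyzed FBS Opti-MEM, with a 5 h, 37 °C compound exposure.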

Experiment [7] can be described thus: qHTS assay to identify small molecule antagonists of the vitamin D receptor (VDR) signaling pathway - cell viability counter screen (AID 743225; active = well fitted curve in the direction sought with a large enough effect in the repeat runs; an effect the other way counts as inactive or inconclusive; note: nearly all actives have a fitted effect of over 50% in size). The conditions noted are these: VDR-bla HEK293T viability, CellTiter-Glo luminescence, 16 h; series mostly up to 61 µM. An outline of the steps: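 In this counter screen, VDR-bla HEK 293T cells receive test compound plus 3 nM final calcitriol for 16 h at 37C. Room-temperature steps of 2 h with the beta-lactamase substrate, then 30 min with CellTiter-Glo, precede the luminescence read.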

Experiment [8] is described as follows: qHTS assay to identify small molecule antagonists of the retinoid-related orphan receptor gamma (ROR-gamma) signaling pathway - cell viability counter screen (AID 1159520; active = well fitted curve in the direction sought with a large enough effect in the repeat runs; an effect the other way counts as inactive or inconclusive; note: nearly all actives have a fitted effect of over 50% in size). The following applies: Tet-on RORgamma CHO cells viability, ATP luminescence, 16 h; series mostly up to 92.4 µM. The procedure, abridged: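 Cytotoxicity was read from cellular ATP (CellTiter-Glo luminescence) after 16 hr at 37 C with 1 uM doxycycline induction. The inducer was added 2 hr after compound transfer to Tet-on ROR gamma CHO cells.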

Experiment [9] in a line: qHTS assay to identify small molecule agonists of the AP-1 signaling pathway (AID 1159526). The following applies: ME-180 (cervical carcinoma) AP-1-bla reporter, beta-lactamase FRET ratio, 5 h; series mostly up to 76.8 µM.
Experiment [10] has as its target Nuclear receptor ROR-gamma (Homo sapiens) (UniProt P51449). Nature of the experiment: qHTS assay to identify small molecule antagonists of the retinoid-related orphan receptor gamma (ROR-gamma) signaling pathway (AID 1159521; active = well fitted curve in the direction sought with a large enough effect in the repeat runs; an effect the other way counts as inactive or inconclusive; note: nearly all actives have a fitted effect of over 50% in size; note: potency is the fitted concentration of half-maximal effect). The following applies: Tet-on RORgamma CHO cells, RORE-luciferase, 16 h; series mostly up to 92.4 µM. An outline of the steps:
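Screening format: cell-based luciferase reporter in CHO cells with doxycycline-inducible RORγ. Compound pre-exposure lasts 2 h, doxycycline is 1 uM final, induction runs 16 h at 37 C, and ONE-Glo luminescence is read.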

Regarding `NC(=O)CI`, the Potency entry in experiment [1], in experiment [3], in experiment [5] and in experiment [6] was “inactive” throughout. Besides, the result in experiment [2] and in experiment [4] was inactive.
On to `CN1[C@@H]2CC[C@H]1CC(OC(=O)c1cc(Cl)cc(Cl)c1)C2` (stereo partly specified), for which the Potency result in [1], in experiment [7], in experiment [3], in [5], in experiment [8] and in [6] was “inactive” in each case. Further, the outcome in experiment [2], in experiment [4] and in experiment [9] was inactive.
Turning to `BrCCCCBr`, the Potency result in experiment [1], in [3], in [8], in experiment [10] and in experiment [6] was “inactive” throughout. Further, the outcome in [2], in experiment [4] and in experiment [9] was inactive.
Regarding `CCCN(CCCl)c1c([N+](=O)[O-])cc(C(F)(F)F)cc1[N+](=O)[O-]`, the Potency result in [7], in experiment [3], in experiment [5] and in [10] was “inactive” each time. The result in experiment [2] and in experiment [4] was inactive.
Regarding `COCC(C)N(C(=O)CCl)c1c(C)csc1C` (stereo unspecified), the Potency entry in experiment [7], in experiment [3], in experiment [5], in experiment [8] and in experiment [6] was “inactive” throughout. Further, the result in experiment [2] and in [4] was inactive.
Turning to `CCCC(Cn1cncn1)c1ccc(Cl)cc1Cl` (stereo unspecified), the Potency entry in experiment [1], in experiment [7], in experiment [3], in experiment [5] and in experiment [6] was “inactive” throughout. Further, the result in experiment [2] and in experiment [4] was inactive.
In the case of `O=C(O)c1ccccc1C(=O)Nc1cccc2ccccc12`, the Potency entry in experiment [1], in [7], in experiment [3], in [5], in experiment [8] and in experiment [10] was “inactive” each time. Also, the Potency result in experiment [6] was “inactive”. Besides, the result in [2] was inactive.
With `C=CC(C)=O`, the Potency entry in [1], in experiment [3], in experiment [8] and in experiment [6] was “inactive” each time. Moreover, the outcome in [2], in [4] and in [9] was inactive.
On to `CCBr`, for which the Potency result in [1], in experiment [7], in experiment [3], in experiment [10] and in [6] was “inactive” in each case. Besides, the outcome in experiment [2], in experiment [4] and in experiment [9] was inactive.
Consider `O=C(O)C(F)(F)C(F)(F)C(F)(F)C(F)(F)C(F)(F)C(F)(F)C(F)(F)C(F)(F)C(F)(F)C(F)(F)F`, for which the Potency entry in experiment [1], in experiment [7], in experiment [3], in experiment [5], in experiment [8] and in experiment [10] was “inactive” each time. The Potency entry in experiment [6] is “inactive”. Besides, the result in experiment [2] and in experiment [9] was inactive.
Take `COc1cc(CC(C)N)cc2c1OCO2` (stereo unspecified): the Potency entry in [1], in [7], in experiment [3], in [5], in experiment [8] and in [10] was “inactive” in each case. The Potency entry in experiment [6] was “inactive”. The result in experiment [2] and in experiment [9] was inactive.
With `Cl/C=C\Cl`, the Potency entry in [1], in experiment [7], in experiment [3], in [10] and in experiment [6] was “inactive” each time. Also, the outcome in [2], in [4] and in [9] was inactive.
In the case of `C=CCN1CC[C@]23c4c5ccc(O)c4O[C@H]2C(=O)CC[C@@]3(O)[C@H]1C5`, the Potency entry in [1], in [3], in experiment [10] and in [6] was “inactive” in each case. Also, the outcome in experiment [2], in experiment [4] and in experiment [9] was inactive.
For the molecule `C=COC(C)=O`, the Potency entry in experiment [1], in [7], in experiment [3], in [5], in experiment [8] and in experiment [10] was “inactive” each time. For the same molecule, the Potency entry in experiment [6] was “inactive”. In addition, the outcome in experiment [2] and in [9] was inactive.
`O=C(NC(=O)c1c(F)cccc1F)Nc1ccc(OC(F)(F)C(F)OC(F)(F)F)c(Cl)c1` (stereo unspecified): the Potency result in experiment [1], in experiment [7], in experiment [3] and in experiment [10] was “inactive” in each case. The result in [2], in experiment [4] and in experiment [9] was inactive.
Turning to `COP(=S)(Oc1cc(Cl)c(Br)cc1Cl)c1ccccc1` (stereo unspecified), the Potency in [1] was 38.9 µM (active). The Potency result in experiment [7], in experiment [3] and in experiment [6] was “inactive” throughout. The result in experiment [2] and in [4] was inactive.
For the molecule `C=CCCl`, the Potency result in [1], in experiment [7] and in [3] was “inactive” each time. Further, the outcome in experiment [2], in experiment [4] and in [9] was inactive.
As to `CC1CC(CC2CCC(N)C(C)C2)CCC1N` (stereo unspecified), the Potency result in [1], in [3], in experiment [8], in experiment [10] and in [6] was “inactive” each time. The result in [2] and in experiment [4] was inactive.
Take `CCC(Cl)CCl` (stereo unspecified): the Potency result in experiment [1], in [7], in experiment [3], in experiment [5], in [8] and in experiment [10] was “inactive” each time. The Potency entry in experiment [6] was “inactive”. Moreover, the outcome in experiment [2] and in [9] was inactive.
Regarding `O=C(NCc1cccnc1)Nc1ccc([N+](=O)[O-])cc1`, the Potency result in experiment [1], in experiment [3], in experiment [5], in experiment [8], in experiment [10] and in [6] was “inactive” in each case. The result in experiment [2] and in experiment [9] was inactive.
On to `ClCC(Br)CBr` (stereo unspecified), for which the Potency result in experiment [1], in experiment [7], in [3], in experiment [8], in experiment [10] and in [6] was “inactive” each time. For the same molecule, the result in experiment [2], in [4] and in experiment [9] was inactive.
`CCOP(=O)(OCC)Oc1ccc([N+](=O)[O-])cc1`: the Potency result in experiment [1], in experiment [7], in [3], in experiment [5], in experiment [8] and in experiment [10] was “inactive” in each case. In addition, the outcome in experiment [2] and in [9] was inactive.
Consider `COP(=S)(OC)Oc1cc(Cl)c(I)cc1Cl`, for which the Potency entry in experiment [7], in [3] and in experiment [6] was “inactive” in each case. Moreover, the outcome in experiment [2] and in [4] was inactive.
Take `C[C@@H]1CC[C@H]2[C@@H](C)C(=O)O[C@@H]3O[C@@]4(C)CC[C@@H]1[C@]32OO4`: the Potency entry in experiment [1], in experiment [7], in experiment [3], in [8] and in experiment [6] was “inactive” in each case. Besides, the outcome in [2], in [4] and in experiment [9] was inactive. Moreover, in experiment [10], the Potency is 237 nM (active).
For the molecule `CCCCCC[N+](=O)[O-]`, the Potency entry in [1], in [7], in experiment [3] and in experiment [8] was “inactive” each time. Further, the outcome in experiment [2], in [4] and in experiment [9] was inactive.
Take `CC/C(=N\OC/C=C/Cl)C1=C(O)CC(C2CCOCC2)CC1=O` (stereo unspecified): the Potency entry in experiment [1], in experiment [7], in experiment [3] and in experiment [6] was “inactive” each time. Also, the result in [2], in [4] and in experiment [9] was inactive.
As for `O=C(O)C(F)(F)C(F)(F)C(F)(F)C(F)(F)C(F)(F)C(F)(F)C(F)(F)C(F)(F)C(F)(F)F`, the Potency entry in [7], in experiment [3], in experiment [10] and in experiment [6] was “inactive” throughout. In addition, the result in experiment [2] and in experiment [4] was inactive.
As to `Nc1nc(N)nc(N)n1`, the Potency result in [1], in [7], in [3] and in experiment [8] was “inactive” in each case. The outcome in experiment [2], in [4] and in experiment [9] was inactive.
Turning to `CC(C)N(C(=O)COc1nnc(C(F)(F)F)s1)c1ccc(F)cc1`, the Potency result in experiment [7], in [3], in experiment [8] and in experiment [6] was “inactive” each time. In addition, the result in [2], in [4] and in experiment [9] was inactive.

The values above are taken from PubChem BioAssay (Tox21).
